KB-V1 MDR tox: KB-V1 MDR subline cytotoxicity; KB-V1 MDR cells viability, CellTiter-Glo, 72 h; Potency, µM (titrated, usually from 46.1 µM), usual class: cytotoxic; 400,000 tested, 3.4% active; further: nearly all actives have a fitted effect of over 60% in size
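Compound-treated KB-V1 multidrug-resistant cells, 72 h, 37 degrees C; viability by CellTiter-Glo. Fitted qHTS curves give the values.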
MCF10A rerep: inducers of DNA re-replication in MCF 10A breast cells | MCF 10A DNA re-replication, Hoechst nuclear intensity, 48 h | Potency, µM (doses to about 46.1 µM), actives largely listed as activators | 350,000 tested, 2.9% active; further: nearly all actives have a fitted effect of over 50% in size
SW480 rereplic: inducers of DNA re-replication in SW480 colon cancer cells. SW480 DNA re-replication, Hoechst DNA content imaging, 48 h. Potency, µM (top dose mostly 46.1 µM), actives largely listed as activators. 340,000 tested, 1.8% active; further: nearly all actives have a fitted effect of over 55% in size
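DNA re-replication was detected as more nuclei of elevated Hoechst intensity after 48 hr exposure to compound (23 nL pinned per well of 250 cells).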
IL1B secr inh: inflammasome signaling inhibition, IL-1 beta readout; THP-1 LPS/ATP IL-1B secretion, AlphaLISA, 16 h; stronger effect = lower value; activity change, % at 57.5 µM; 360,000 tested, 4.7% active; in the data active means activity change below about -50%; inconclusive means mostly about -30% to -49%
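Secreted IL-1B measured by AlphaLISA bead assay after 16 h compound exposure of THP-1 cells; compounds (final up to 57.5 uM) added 1 h before LPS (250 ng/mL) and ATP (1.25 mM) stimulation; lower signal means less secretion.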
KB-3-1 cytotox: kills parental KB-3-1 adenocarcinoma cells; KB-3-1 viability, CellTiter-Glo ATP luminescence, 72 h; Potency, µM (titrated, usually from 46.1 µM), hits mostly cytotoxic; 400,000 tested, 1.4% active; further: nearly all actives have a fitted effect of over 60% in size
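Cells are dispensed, compounds pinned in, plates held at 37 °C for 72 h, then CellTiter-Glo is added and luminescence read after 10 minutes. Cell line: parental KB-3-1 in phenol-red-free DMEM, 10% FBS.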
A number is an active result; – = inactive; ? = inconclusive; · = no result shown. Hits are enriched below; roughly 9.9% of the tested compounds scored in any of these assays. Unless noted, the call rests on the fitted dose curve; in most records, active means well fitted curve in the direction sought with a large enough effect; inconclusive means small, poorly fitted or top-dose-only effect, or another doubt; inactive means no such curve, though single readings can be large; an effect the other way counts as inactive or inconclusive.

SMILES | KB-V1 MDR tox | MCF10A rerep | SW480 rereplic | IL1B secr inh | KB-3-1 cytotox
CCCNc1nc(-c2ccccc2)c(C(=O)OCC)cc1C#N | – | 12µM | 16µM | – | ?
Cc1ccc(-c2nnc(NCc3ccccc3)c3ccccc23)cc1 | – | – | – | -84 | ?
CCOC(=O)c1c(NC(=O)CN2CCCCC2)sc2c1CCCC2O (centres undefined) | – | – | – | – | ?
Cn1c(O)c(N=NC(=O)c2ccccc2O)c2ccccc21 | 16µM | ? | ? | – | –
Cc1cc(NC(=O)c2ccc(-c3ccccc3[N+](=O)[O-])o2)no1 | – | – | – | – | –
CCOC(CN=c1nc(N(C)C)ss1)OCC | ? | ? | ? | -101 | –
CN(Cc1cccs1)C(=O)c1cccc(S(=O)(=O)N2CCCCCC2)c1 | 18.4µM | – | – | – | –
CC(=O)O[C@H]1CC[C@H]2[C@@H]3CCc4cc(O)ccc4[C@H]3CC[C@]12C | 14.6µM | ? | ? | – | ?
Cc1cccc(NC(=O)CSc2nnc3ccc(-c4ccccn4)nn23)c1 | – | ? | ? | – | –
Nc1nnc(SCC(=O)Nc2cccnc2Cl)s1 | – | – | – | – | –
Cc1ccc2[nH]cc(CCNC(=O)c3cccs3)c2c1 | – | ? | – | -75 | –
Cn1c(=O)[nH]c(=O)c2c1nc(N)n2Cc1ccccc1 | – | – | – | – | –
COc1ccc(N(CC(=O)Nc2ccc(F)c(Cl)c2)S(=O)(=O)c2c(C)noc2C)cc1 | ? | – | – | -54 | ?
Cc1ccc(C(=O)Nc2ccc3c(c2)N(C)C(=O)c2ccccc2S3)cc1 | ? | · | · | · | 16µM
Cc1nc(Nc2cnc(/C=C/c3cc(C(=O)Nc4cccc(C(F)(F)F)c4)ccc3C)cn2)cc(N2CCNCC2)n1 | ? | 15µM | 16µM | -97 | ?
Cc1cc2nc3ccc(=[N+](C)C)cc-3sc2cc1N | 16.4µM | – | ? | – | ?
CCN1CCN(CCCNC(=O)c2cc3c(=O)[nH]c4ccccc4c3s2)CC1 | – | – | – | ? | –
CN(CC(=O)Nc1ccc(Br)cc1)Cc1ccccc1 | – | – | – | -81.1 | –
O=[N+]([O-])c1ccc(N2CCCC2)cc1NC(c1ccccc1)c1ccccc1 | – | – | – | – | –
Cc1cccc(NC(=O)C2(C)CC3c4ccccc4C2c2ccccc23)c1C (centres undefined) | 7.31µM | – | – | – | ?
CCOC(=O)N1CCN(c2nnc(-c3ccccc3)c3ccccc23)CC1 | – | – | – | ? | –
CCC(=O)N1CCN(c2ccc(NC(=O)COc3ccccc3Cl)cc2)CC1 | ? | – | – | -55 | ?
Cc1ccc(NC(=O)CCC(=O)N/N=C/c2ccccc2O)cc1 | – | – | – | – | –
Cc1ccccc1C(=O)N/N=C/c1ccc([N+](=O)[O-])s1 | ? | – | ? | -65 | –
CCc1ccccc1NC(=O)NC1CCCCCCC1 | – | – | – | – | –
SMILES | KB-V1 MDR tox | MCF10A rerep | SW480 rereplic | IL1B secr inh | KB-3-1 cytotox
CC(C)C(=O)Nc1nnc(SCC(=O)NC2CCCC2)s1 | ? | – | – | – | –
CCOC(=O)c1cccc(NC(=O)Nc2ccc3c(c2)N(C)C(=O)c2ccccc2S3)c1 | – | · | · | · | –
CC(C)CC(COCc1ccc(C(F)(F)F)cc1)N1CCN(C(=O)c2ccc(C(F)(F)F)cc2)CCC1=O (centres undefined) | ? | – | ? | -54 | ?
N/C(=N\OC(=O)CC1CCCCC1)c1ccc(Cl)cc1 | – | ? | – | – | –
CCOCC(=O)Nc1nc2ccc(OC)cc2s1 | – | – | – | – | –
COc1ccccc1C(CNC(=O)CCNS(=O)(=O)c1ccc(Br)cc1)N1CCCC1 (centres undefined) | – | – | 6.5µM | – | –
Cc1ccc(CN2CCC(CNC(=O)c3cc4ccc5cccnc5c4[nH]3)CC2)cc1 | – | · | · | · | ?
COc1ccc([N+](=O)[O-])cc1NC(=O)CSCc1ccccc1 | – | – | – | – | –
CCOc1cc(Br)c(C=O)cc1OCC | – | ? | 13µM | – | ?
O=C(Cc1cccs1)N1CCN=C1SCc1ccc(Br)cc1 | ? | ? | – | -102 | –
CC(C)c1ccc(/C=N/Nc2ccc(C(=O)O)cc2)cc1 | – | – | – | – | –
Cc1nc2ccc(S(=O)(=O)NC(C(=O)NCc3ccc(Cl)cc3)C(C)C)cc2s1 (centres undefined) | – | · | · | · | –
c1ccc2c(c1)oc1c(NCCN3CCOCC3)ncnc12 | 23µM | – | – | – | –
O=Cc1ccc(/C=C2\C=Cc3ccccc32)cc1 | – | · | · | · | ?
CCC(/C=C1\Sc2ccc(OC)cc2N1CCO)=C\c1sc2ccc(OC)cc2[n+]1CCO | – | ? | – | -113 | 2.9µM
CCOC(=O)/C=C1\SC(C)C(=O)N1CC(=O)N(CCC#N)c1ccccc1 (centres undefined) | – | – | – | – | –
Fc1ccc(NC(=S)N/N=C/c2ccc(F)c(F)c2)cc1 | – | – | – | – | –
Cn1nnnc1SCC1=C(C(=O)O)N2C(=O)C(NC(=O)Cn3nc(C(F)F)cc3C3CC3)C2SC1 (centres undefined) | ? | 0.581µM | – | – | –
O=C(Nc1cc(F)ccc1F)C1CCCN(c2ncnc3c2nc2n3CCCCC2)C1 (centres undefined) | ? | – | – | – | ?
CCOc1ccc(S(=O)(=O)N2CCCC(C(=O)NCc3ccncc3)C2)cc1 (centres undefined) | · | – | – | – | ·
CC1CC(=O)N(CC(=O)NCc2ccc3c(c2)OCO3)c2ccccc2S1 (centres undefined) | 21µM | – | – | – | –
Nc1c(C(=O)O)sc2nc(-c3ccccc3)c3c(c12)CCCC3 | – | – | – | – | –
CCN1CCN(c2ccc(NC(=O)CC3OC(=O)c4ccccc43)cc2C)CC1 (centres undefined) | – | · | · | – | –
COc1cc(OC)c(OC)cc1/C=C/c1ccc2ccccc2[n+]1C | – | · | · | · | 13µM
COc1cc(-c2n[nH]c(=S)n2-c2cc(C(F)(F)F)ccc2Cl)cc(OC)c1OC | 13µM | – | – | – | –
COCCC(=O)N1CCC(Oc2ccc(C(=O)N3CCCC(COC)C3)cc2)CC1 (centres undefined) | ? | – | – | – | –
O=C(C[n+]1cccc(/C=N/O)c1)NC(=O)Nc1ccccc1 | – | · | · | · | ·
COC(=O)c1ccc2nc(-c3ccc(Cl)cc3)c(Cc3ccsc3)n2c1 | 20.6µM | · | · | – | ?
Cc1cccc2nc(-c3cccnc3)c(NCCC(C)C)n12 | ? | 20.6µM | – | -82.3 | –

From PubChem
